Results on 40 compounds are retold here after PubChem BioAssay AID489038 (National Center for Advancing Translational Sciences (NCATS), 2010).

SMILES strings stand for the structures. Inconclusive results are not listed. Calls of active or inactive are those of the source. The call rests on the fitted dose curve; in most records, active means well fitted inhibition curve with a large enough effect; inconclusive means small, poorly fitted or top-dose-only effect, or effect the other way; inactive means no such curve, though single readings can be large or run the other way.
On the % scale 0 is the no-effect control and ±100 the full control effect; potency means the concentration at half of the fitted maximal effect.

The test in a line: DHR3 selectivity assay for inhibitors of ROR gamma transcriptional activity. The following applies: Drosophila S2 Gal4-DHR3 UAS-luciferase, 20 h; series mostly up to 92.2 µM; activity change, negative = inhibition: at the top concentration. From the text:
NIH Molecular Libraries Probe Production Network [MLPCN] NIH Chemical Genomics Center [NCGC] MLPCN Grant: R03 DA026211-01 Assay Provider: Dan Littman, New York University Assay Overview: The retinoic acid-related orphan receptor (ROR) gamma is a transcription factor that has a central role in the differentiation of Th17 cells, a subset of T helper cells that secrete the inflammatory cytokines IL-17A, IL-17F, and IL-22. Th17 cells have been implicated in graft versus host disease, autoimmune disease and asthma. RORgamma is induced in naive T helper cells in the presence of TGF-beta combined with IL-6, IL-21, or IL-23, and thereafter directs the expression of the Th17 lineage cytokines. To identify […] inhibitors, a Drosophila Schneider cell line was stably transfected with two vectors: a gene expressing a fusion of the Gal4 DNA binding domain and the transactivation domain of the Drosophila Hormone Receptor 3 (DHR3), under the control of the metallothionine promoter and a Photinus luciferase reporter regulated by the Gal4 binding site enhancer, UAS. […] Small molecule inhibitors that inhibit components common to the RORgamma and DHR3 assays, such as proteins that interact with general nuclear hormone receptors, will be active in both assays and thus scored as nonselective.
Assay Protocol Summary: For screening, 600 cells in 4 uL/well were dispensed into white solid 1536-well plates (Grenier) using a solenoid-based dispenser. Following transfer of 23 nL compound or DMSO vehicle by a pin tool, the plates were incubated 1 hr at ambient temperature, and 1 uL/well copper sulfate (700 uM final concentration) was added. The plates were centrifuged 15 s at 1000 RPM and incubated 20 hr at ambient temperature. After addition of 1.5 uL Photinus luciferase detection reagent, the plates were incubated 10 min at ambient temperature and then read by an ViewLux (Perkin Elmer) to detect luminescence.
Turning to `CCOC(=O)c1sc(NC(=O)c2ccc(S(=O)(=O)N(C)C)cc2)nc1C`, the Potency was 45.7 nM (active).
For `C[C@@H]1[C@H](C)CC[C@]2(C(=O)O)CC[C@]3(C)C(=CC[C@@H]4[C@@]5(C)CC[C@H](O)C(C)(C)[C@H]5CC[C@]43C)[C@@H]12`, the Potency is 18200 nM (active).
Regarding `CC1CCCN(C(=O)CC(c2ccc3c(c2)OCO3)c2ccc(O)cc2O)C1` (stereo not given), the “activity change, negative = inhibition” value was 18.5% (inactive).
In the case of `CCC(=O)C1CCCN(C(=O)CC(c2ccc3c(c2)OCO3)c2c(O)cc(OC)cc2OC)C1` (stereo not given), the “activity change, negative = inhibition” value is 23.3% (inactive).
Take `CN(C)S(=O)(=O)c1ccc(NC(=O)/C=C/c2ccccc2Cl)cc1`: the Potency was 1620 nM (active).
For `COc1ccccc1C(CC(=O)N1CCCC(C)C1)c1ccccc1` (stereo not given), the “activity change, negative = inhibition” value was 7.3% (inactive).
For `COc1cc(O)c(C(CC(=O)NC2CCC(C)CC2)c2ccc3c(c2)OCO3)c(OC)c1` (stereo not given), the “activity change, negative = inhibition” value was 8.82% (inactive).
`Cc1ccc(C(C)C)c(C(CC(=O)N2CCCC(C)C2)c2ccc3c(c2)OCO3)c1O` (stereo not given): the “activity change, negative = inhibition” value is -27.4% (inactive).
Same read-out and setting: to `COc1ccccc1CNC(=O)[C@@H](NC(=O)C1CCN(C(=O)[C@@H]2CCCN2C(=O)OC(C)(C)C)CC1)C(C)C` belongs 19.8% (inactive).
As to `COc1cc(O)c(C(CC(=O)N(C)c2cccc(C)c2)c2ccc3c(c2)OCO3)c(OC)c1` (stereo not given), the “activity change, negative = inhibition” value was -32.8% (inactive).
Take `Cc1cc(C)c2sc(NC(=O)c3ccc(N4C(=O)CCC4=O)cc3)nc2c1`: the Potency is 102 nM (active).
`O=C(CCCN1C(=O)/C(=C/c2ccccc2Cl)SC1=S)Nc1cccnc1`: the Potency was 645 nM (active).
On the same count and under the same terms, then `CCOC(=O)c1sc(NC(=O)c2cc3c(s2)CCC(C)C3)nc1C` (stereo not given), with 51.2 nM (active).
For `COc1ccc(C(CC(=O)Nc2ccc(F)cc2)c2ccccc2)cc1` (stereo not given), the “activity change, negative = inhibition” value is 17% (inactive).
Take `Cc1cccc(-c2nc3cc(NC(=O)C4CCCO4)ccc3o2)c1` (stereo not given): the Potency was 2290 nM (active).
Consider `COC(=O)c1ccc(OCC(=O)c2ccc(O)cc2O)cc1`, for which the Potency is 363 nM (active).
`CC1=C(\C=C/C(C)=C/C=C\C(C)=C\C(=O)O)C(C)(C)CCC1`: the activity change, negative = inhibition was -6.6% [at 20 µM] (inactive).
On to `Cc1cccc(C(CC(=O)NCCc2ccccc2)c2ccccc2)c1O` (stereo not given), for which the “activity change, negative = inhibition” value was 21.2% (inactive).
On to `COCC1CCCN(C(=O)CC(c2ccc3c(c2)OCO3)c2c(O)cc(OC)cc2OC)C1` (stereo not given), for which the “activity change, negative = inhibition” value was 0.668% (inactive).
Regarding `CCOc1ccc(-c2cc(CCCC(=O)NCc3cccnc3)no2)cc1`, the Potency is 812 nM (active).
The same measure, in the same setting: to `CCNC(=O)CCc1nc(-c2ccc(C(C)(C)C)cc2)no1` belongs 115 nM (active).
On to `CC1CCCN(C(=O)CC(c2ccc3c(c2)OCO3)c2cc(-c3ccccc3)ccc2O)C1` (stereo not given), for which the “activity change, negative = inhibition” value is 20.5% (inactive).
On to `CCC1(CC)CCN(C(=O)CC(c2ccc3c(c2)OCO3)c2c(O)cc(OC)cc2OC)C1` (stereo not given), for which the “activity change, negative = inhibition” value was 18.8% (inactive).
For `COc1cc(O)c(C(CC(=O)N2CCCC(C(C)C)C2)c2ccc3c(c2)OCO3)c(OC)c1` (stereo not given), the “activity change, negative = inhibition” value was -23% (inactive).
The same measure, in the same setting: then `CC1CCCN(C(=O)CC(c2ccc3c(c2)OCO3)c2ccc3ccccc3c2O)C1` (stereo not given), with 23.6% (inactive).
The same measure, in the same setting: then `COc1cc(O)c(C(CC(=O)N2CCCC(c3nc4ccccc4o3)C2)c2ccc3c(c2)OCO3)c(OC)c1` (stereo not given), with -5.9% (inactive).
On to `COc1cc(O)c(C(CC(=O)N2CCCC(C)C2)c2cccc3ccccc23)c(OC)c1` (stereo not given), for which the “activity change, negative = inhibition” value is 12.5% (inactive).
`CCOC(=O)C1CCN(CC(=O)Nc2cc(C)nn2-c2nc3ccccc3s2)CC1`: the Potency is 7240 nM (active).
In the case of `COc1cc(O)c(C(CC(=O)N2CCCC(C#N)C2)c2ccc3c(c2)OCO3)c(OC)c1` (stereo not given), the “activity change, negative = inhibition” value was 11.7% (inactive).
On to `COc1ccc(C(CC(=O)N2CCCC(C)C2)c2c(O)cc(OC)cc2OC)c(OC)c1` (stereo not given), for which the “activity change, negative = inhibition” value was 15.3% (inactive).
`COc1cc(O)c(C(CC(=O)N2CCC(C)CC2)c2ccc(OC)c(OC)c2)c(OC)c1` (stereo not given): the “activity change, negative = inhibition” value is 23.2% (inactive).
For the compound `COc1cc(O)c(C(CC(=O)N2CCCC(C)C2)c2ccc(-c3ccccc3)cc2)c(OC)c1` (stereo not given), the “activity change, negative = inhibition” value is -2.77% (inactive).
Consider `COc1cc(O)c(C(CC(=O)N2CCC(c3ccccc3)CC2)c2ccc3c(c2)OCO3)c(OC)c1` (stereo not given), for which the “activity change, negative = inhibition” value was 15.7% (inactive).
As to `COc1cc(O)c(C(CC(=O)N2CCCC(C(F)(F)F)C2)c2ccc3c(c2)OCO3)c(OC)c1` (stereo not given), the “activity change, negative = inhibition” value is -17.6% (inactive).
On the same count and under the same terms, then `COc1cc(O)c(C(CC(=O)NCc2ccccc2)c2ccc3c(c2)OCO3)c(OC)c1` (stereo not given), with 15.4% (inactive).
Take `COc1cc(O)c(C(CC(=O)N2CCCC(C(=O)c3ccccc3)C2)c2ccc3c(c2)OCO3)c(OC)c1` (stereo not given): the “activity change, negative = inhibition” value was -19.8% (inactive).
`COc1cc(OC)c(C(CC(=O)N2CCCC(C)C2)c2ccc3c(c2)OCO3)c(OC)c1` (stereo not given): the “activity change, negative = inhibition” value was 27.2% (inactive).
As for `COc1cc(O)c(C(CC(=O)NC2CCCc3ccccc32)c2ccc3c(c2)OCO3)c(OC)c1` (stereo not given), the “activity change, negative = inhibition” value is 37% (inactive).
Regarding `COc1cc(O)c(C(CC(=O)N2CCOCC2)c2ccc(C)cc2)c(OC)c1` (stereo not given), the “activity change, negative = inhibition” value is 3.9% (inactive).
Take `Cc1ccc(Sc2cncc3sc(C(N)=O)cc23)cc1`: the Potency was 102 nM (active).
